# Data as given in PubChem BioAssay (EPA / NIEHS).
# Inconclusive results are not listed. Active and inactive are the calls of the source. Rule for the calls, unless noted: active = hit-call score of the fitted dose curve at least 0.9, where 1 is the maximum; inconclusive = response in the unintended direction; inactive = score below 0.9.
# How the values were obtained:
# [1] = ATG_TCF_b_cat_CIS: Attagene CIS-FACTORIAL HepG2 Assay for human T-Cell-Factor with beta-catenin (TCF/b-cat) (AID 2282965; active = hit-call score of the fitted dose curve at least 0.9, where 1 is the maximum; inactive = score below 0.9); settings: HepG2 TCF/beta-catenin cis-reporter transcription, actives raise or lower the signal
# How it was run: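 Endogenous transcription factor activity is captured through cis-promoter reporter constructs transiently introduced into human HepG2 liver cells. Induced reporter mRNA is measured after 24 h and fitted bidirectionally relative to DMSO.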
# [2] = ATG_TAL_CIS: Attagene CIS-FACTORIAL HepG2 Assay for human TAL Basal Promoter (AID 2282966; active = hit-call score of the fitted dose curve at least 0.9, where 1 is the maximum; inactive = score below 0.9;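 note: background control endpoint measuring basal TAL promoter reporter mRNA not a specific factor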); settings: HepG2 Attagene cis-factorial TAL promoter reporter; actives raise or lower the signal
# How it was run: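 Human hepatoma HepG2 cells, transfected with promoter-regulated reporter units, were treated 24 h. Reporter transcript levels, measured through RT-PCR and capillary electrophoresis, were fitted for gain or loss relative to DMSO.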
# [3] = ATG_TGFb_CIS: Attagene CIS-FACTORIAL HepG2 Assay for human Transforming Growth Factor (TGF) (AID 2282967; active = hit-call score of the fitted dose curve at least 0.9, where 1 is the maximum; inactive = score below 0.9); settings: HepG2 Attagene CIS TGFb reporter, mRNA transcription; actives raise or lower the signal
# How it was run: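 Readout: fluorescently labeled reporter cDNA fragments resolved by capillary electrophoresis after RT-PCR. Transfected HepG2 cells dosed for 24 h; endogenous TF activity at TGFB1-linked cis element; gain or loss fitted relative to DMSO.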
# [4] = ATG_VDRE_CIS: Attagene CIS-FACTORIAL HepG2 Assay for human Vitamin D Receptor Element (VDRE) (AID 2282968; active = hit-call score of the fitted dose curve at least 0.9, where 1 is the maximum; inactive = score below 0.9); settings: HepG2 VDRE cis-reporter transcription, actives raise or lower the signal
# How it was run: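 Readout is VDRE-driven reporter mRNA reflecting endogenous factor activity in human HepG2 cells, sampled 24 h post-dose. Quantification used labelled RT-PCR products separated by capillary electrophoresis; bidirectional analysis relative to DMSO.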
# [5] = target: Nuclear receptor subfamily 1 group I member 3 (Homo sapiens) (UniProt Q14994); test: ATG_CAR_TRANS: Attagene TRANS-FACTORIAL HepG2 Assay for human Constitutive Androstane Receptor (CAR) (AID 2282969); settings: HepG2 Attagene TRANS-FACTORIAL CAR reporter;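 note: activators raise reporter mRNA above DMSO so AC50 marks induction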
# Chain of Nuclear receptor subfamily 1 group I member 3 (Homo sapiens) (Q14994 whole entry, looked up, the tested form may be a part): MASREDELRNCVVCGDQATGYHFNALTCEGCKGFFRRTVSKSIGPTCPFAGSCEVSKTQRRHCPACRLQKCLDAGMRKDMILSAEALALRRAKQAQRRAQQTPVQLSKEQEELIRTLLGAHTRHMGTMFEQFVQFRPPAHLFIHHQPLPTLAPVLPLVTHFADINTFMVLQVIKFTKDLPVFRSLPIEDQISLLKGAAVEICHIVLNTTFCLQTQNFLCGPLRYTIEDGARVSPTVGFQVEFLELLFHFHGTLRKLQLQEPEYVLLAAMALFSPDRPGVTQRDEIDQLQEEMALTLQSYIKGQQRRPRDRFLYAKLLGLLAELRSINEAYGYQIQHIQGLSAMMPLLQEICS
# How it was run: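 Signal is reporter mRNA induction relative to DMSO, measured 24 h after dosing by RT-PCR with fluorescent primer extension and capillary electrophoresis. Human HepG2 liver cells carried transiently transfected chimeric NR-Gal4/GAL4-UAS reporter constructs.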
# [6] = target: Estrogen receptor (Homo sapiens) (UniProt P03372); test: ATG_ERa_TRANS: Attagene TRANS-FACTORIAL HepG2 Assay for human Estrogen Receptor alpha (ERa) (AID 2282970); settings: HepG2 Attagene TRANS ERa GAL4 reporter, mRNA
# Chain of Estrogen receptor (Homo sapiens) (P03372 whole entry, looked up, the tested form may be a part): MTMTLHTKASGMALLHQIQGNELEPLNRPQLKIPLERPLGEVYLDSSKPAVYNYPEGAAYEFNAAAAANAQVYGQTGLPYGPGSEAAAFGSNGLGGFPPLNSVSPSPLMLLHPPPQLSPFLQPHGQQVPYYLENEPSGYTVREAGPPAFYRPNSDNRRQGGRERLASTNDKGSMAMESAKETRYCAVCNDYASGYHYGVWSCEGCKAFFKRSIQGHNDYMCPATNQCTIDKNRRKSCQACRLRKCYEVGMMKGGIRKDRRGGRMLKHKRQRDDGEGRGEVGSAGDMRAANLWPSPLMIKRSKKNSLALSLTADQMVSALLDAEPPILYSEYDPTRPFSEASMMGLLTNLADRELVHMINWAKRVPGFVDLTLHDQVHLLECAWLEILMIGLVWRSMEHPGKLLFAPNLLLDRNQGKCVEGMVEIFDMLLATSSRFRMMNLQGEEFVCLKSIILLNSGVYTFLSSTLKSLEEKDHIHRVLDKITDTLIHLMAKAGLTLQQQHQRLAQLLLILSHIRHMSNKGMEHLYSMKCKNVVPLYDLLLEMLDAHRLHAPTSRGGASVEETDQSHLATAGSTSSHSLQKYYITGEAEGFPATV
# How it was run: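 Signal derives from fluorescence of labelled reporter PCR fragments separated by capillary electrophoresis. HepG2 cells transiently carrying multiple GAL4-UAS reporter units were treated 24 hours, and induction above DMSO baseline was fitted as activity.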
# [7] = target: X-box-binding protein 1 (Homo sapiens) (UniProt P17861); test: ATG_Xbp1_CIS: Attagene CIS-FACTORIAL HepG2 Assay for human X-box Binding Protein 1 (XBP1) (AID 2282972; active = hit-call score of the fitted dose curve at least 0.9, where 1 is the maximum; inactive = score below 0.9); settings: HepG2 XBP1 cis-element reporter, Attagene multiplex; actives raise or lower the signal
# Chain of X-box-binding protein 1 (Homo sapiens) (P17861 whole entry, looked up): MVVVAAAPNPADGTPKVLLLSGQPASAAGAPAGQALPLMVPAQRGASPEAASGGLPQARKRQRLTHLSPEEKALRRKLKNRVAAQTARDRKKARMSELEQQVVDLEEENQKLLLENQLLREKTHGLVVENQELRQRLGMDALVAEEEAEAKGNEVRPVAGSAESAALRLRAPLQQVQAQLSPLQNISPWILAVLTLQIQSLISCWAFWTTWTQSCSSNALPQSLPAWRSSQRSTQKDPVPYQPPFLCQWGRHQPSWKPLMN
# How it was run: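 Changes in reporter transcript abundance, read by RT-PCR and capillary electrophoresis, reflect endogenous transcription factor activity. Transfected HepG2 cells received compound for 24 hours; DMSO defined baseline for bidirectional analysis.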
# [8] = target: Glucocorticoid receptor (Homo sapiens) (UniProt P04150); test: ATG_GR_TRANS: Attagene TRANS-FACTORIAL HepG2 Assay for human Glucocorticoid Receptor (GR) (AID 2282978); settings: HepG2 Attagene TRANS GR reporter, mRNA transcription;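 note: activators score as hits since higher reporter transcript over DMSO is fitted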
# How it was run: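 Readout is reporter transcript from a chimeric GR-Gal4 acting on GAL4-UAS in transfected human HepG2 liver cells after 24 h exposure, quantified by RT-PCR and capillary electrophoresis. Activation fitted upward against DMSO.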
# [9] = target: Oxysterols receptor LXR-alpha (Homo sapiens) (UniProt Q13133); test: ATG_LXRa_TRANS: Attagene TRANS-FACTORIAL HepG2 Assay for human Liver X Receptor alpha (LXRa) (AID 2282980); settings: HepG2 Attagene TRANS reporter, LXRa transactivation
# Chain of Oxysterols receptor LXR-alpha (Homo sapiens) (Q13133 whole entry, looked up, the tested form may be a part): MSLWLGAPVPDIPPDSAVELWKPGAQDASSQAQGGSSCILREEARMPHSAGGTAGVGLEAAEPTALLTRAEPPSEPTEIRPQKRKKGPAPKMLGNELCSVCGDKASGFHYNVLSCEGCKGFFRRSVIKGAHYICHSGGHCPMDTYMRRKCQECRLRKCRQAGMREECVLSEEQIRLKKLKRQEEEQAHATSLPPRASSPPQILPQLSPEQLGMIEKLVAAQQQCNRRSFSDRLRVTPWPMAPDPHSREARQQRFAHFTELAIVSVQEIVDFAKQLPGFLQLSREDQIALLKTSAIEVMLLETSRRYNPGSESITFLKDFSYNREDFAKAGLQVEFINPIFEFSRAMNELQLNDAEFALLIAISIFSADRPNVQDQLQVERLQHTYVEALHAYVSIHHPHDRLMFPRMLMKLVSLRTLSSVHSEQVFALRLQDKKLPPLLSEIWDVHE
# How it was run: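 In this multiplexed TRANS system, compounds act on HepG2 cells carrying GAL4-UAS reporter units and a receptor-GAL4 fusion for 24 h. Induced reporter RNA is amplified, fluorescently labelled and sized by capillary electrophoresis, with DMSO as baseline.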
# [10] = target: Oxysterols receptor LXR-beta (Homo sapiens) (UniProt P55055); test: ATG_LXRb_TRANS: Attagene TRANS-FACTORIAL HepG2 Assay for human Liver X Receptor beta (LXRb) (AID 2282981); settings: HepG2 Attagene TRANS GAL4-LXRb reporter, mRNA
# Chain of Oxysterols receptor LXR-beta (Homo sapiens) (P55055 whole entry, looked up, the tested form may be a part): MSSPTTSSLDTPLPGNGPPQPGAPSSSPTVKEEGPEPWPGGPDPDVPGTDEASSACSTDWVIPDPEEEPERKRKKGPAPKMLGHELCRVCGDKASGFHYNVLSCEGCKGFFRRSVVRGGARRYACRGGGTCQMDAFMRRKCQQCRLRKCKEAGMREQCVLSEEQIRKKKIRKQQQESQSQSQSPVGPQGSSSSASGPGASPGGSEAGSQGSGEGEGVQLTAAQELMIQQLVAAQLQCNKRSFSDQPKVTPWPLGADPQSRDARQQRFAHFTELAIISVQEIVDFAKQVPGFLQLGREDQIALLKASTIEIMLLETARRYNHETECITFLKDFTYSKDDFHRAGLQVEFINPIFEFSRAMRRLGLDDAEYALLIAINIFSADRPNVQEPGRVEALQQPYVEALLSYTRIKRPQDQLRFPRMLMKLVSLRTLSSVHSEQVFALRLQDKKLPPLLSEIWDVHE
# How it was run: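 After 24 h chemical treatment of transfected HepG2 cells carrying exogenous NR-Gal4 chimeras, reporter mRNA was quantified by fluorescent RT-PCR and capillary electrophoresis; activity taken as increase over DMSO controls.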
# [11] = target: Hepatocyte nuclear factor 4-alpha (Homo sapiens) (UniProt P41235); test: ATG_HNF4a_TRANS: Attagene TRANS-FACTORIAL HepG2 Assay for human Hepatocyte Nuclear Factor 4 alpha (HNF4a) (AID 2282982); settings: HepG2 HNF4a transactivation reporter, mRNA readout
# Chain of Hepatocyte nuclear factor 4-alpha (Homo sapiens) (P41235 whole entry, looked up, the tested form may be a part): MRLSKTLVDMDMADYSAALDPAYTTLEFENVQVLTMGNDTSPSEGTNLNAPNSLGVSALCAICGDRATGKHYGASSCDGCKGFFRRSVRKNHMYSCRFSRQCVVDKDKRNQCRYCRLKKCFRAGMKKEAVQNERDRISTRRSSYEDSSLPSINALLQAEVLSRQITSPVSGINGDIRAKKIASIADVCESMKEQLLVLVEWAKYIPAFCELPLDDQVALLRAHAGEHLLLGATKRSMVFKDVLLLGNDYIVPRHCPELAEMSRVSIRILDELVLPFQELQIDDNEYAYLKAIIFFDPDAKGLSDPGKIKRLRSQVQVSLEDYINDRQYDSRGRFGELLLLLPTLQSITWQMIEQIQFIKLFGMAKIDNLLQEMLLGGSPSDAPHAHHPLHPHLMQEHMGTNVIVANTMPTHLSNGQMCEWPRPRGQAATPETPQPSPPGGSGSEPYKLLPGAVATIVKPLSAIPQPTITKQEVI
# How it was run: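 Activity of an exogenous HNF4a–Gal4 fusion scored as induced GAL4-UAS reporter transcripts after 24 h chemical exposure of transfected human HepG2 cells. Read-out via RT-PCR with 6-FAM labelling and capillary electrophoresis; rise over DMSO baseline.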
# [12] = ATG_M_06_TRANS: Attagene TRANS-FACTORIAL HepG2 Assay for M06 Transcription Factor (Internal Marker) (AID 2282983); settings: HepG2 Attagene TRANS M06 internal marker reporter
# How it was run: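 Multi-reporter-transfected HepG2, 24 h treatment; reporter transcripts quantified via RT-PCR, primer-extension labelling and CE. DMSO-normalized gain-of-signal fit.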
# [13] = target: Nuclear receptor subfamily 4 group A member 2 (Homo sapiens) (UniProt P43354); test: ATG_NURR1_TRANS: Attagene TRANS-FACTORIAL HepG2 Assay for human Nuclear Receptor Related Protein 1 (NURR1) (AID 2282985); settings: HepG2 Attagene TRANS reporter, mRNA readout
# Chain of Nuclear receptor subfamily 4 group A member 2 (Homo sapiens) (P43354 whole entry, looked up, the tested form may be a part): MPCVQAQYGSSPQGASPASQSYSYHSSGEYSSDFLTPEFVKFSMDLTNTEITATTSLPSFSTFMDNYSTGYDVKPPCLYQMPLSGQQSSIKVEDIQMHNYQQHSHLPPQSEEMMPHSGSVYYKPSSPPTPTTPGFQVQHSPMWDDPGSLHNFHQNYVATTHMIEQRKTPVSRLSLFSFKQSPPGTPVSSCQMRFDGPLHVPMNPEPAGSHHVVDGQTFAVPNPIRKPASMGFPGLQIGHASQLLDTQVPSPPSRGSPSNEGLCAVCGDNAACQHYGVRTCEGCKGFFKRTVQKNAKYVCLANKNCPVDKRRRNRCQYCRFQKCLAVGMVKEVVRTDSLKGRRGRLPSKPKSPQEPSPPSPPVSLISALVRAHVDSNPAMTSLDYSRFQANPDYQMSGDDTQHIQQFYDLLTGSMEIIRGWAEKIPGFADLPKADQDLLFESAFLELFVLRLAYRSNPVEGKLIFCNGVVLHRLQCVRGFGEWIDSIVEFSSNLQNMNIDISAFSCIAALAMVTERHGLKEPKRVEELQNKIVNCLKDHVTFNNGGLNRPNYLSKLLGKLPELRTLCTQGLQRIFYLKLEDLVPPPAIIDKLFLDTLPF
# How it was run: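 Reporter transcript induction, measured by RT-PCR with fluorescent labelling, HpaI digestion and capillary electrophoresis, after 24 hr dosing of human HepG2 cells transiently expressing an exogenous NR-Gal4 fusion with GAL4-UAS-driven reporters; DMSO as baseline.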
# [14] = target: Steroid hormone receptor ERR1 (Homo sapiens) (UniProt P11474); test: ATG_ERRa_TRANS: Attagene TRANS-FACTORIAL HepG2 Assay for human Estrogen-Related Receptor alpha (ERRa) (AID 2282971); settings: HepG2 Attagene TRANS reporter, ERRa transactivation
# Chain of Steroid hormone receptor ERR1 (Homo sapiens) (P11474 whole entry, looked up, the tested form may be a part): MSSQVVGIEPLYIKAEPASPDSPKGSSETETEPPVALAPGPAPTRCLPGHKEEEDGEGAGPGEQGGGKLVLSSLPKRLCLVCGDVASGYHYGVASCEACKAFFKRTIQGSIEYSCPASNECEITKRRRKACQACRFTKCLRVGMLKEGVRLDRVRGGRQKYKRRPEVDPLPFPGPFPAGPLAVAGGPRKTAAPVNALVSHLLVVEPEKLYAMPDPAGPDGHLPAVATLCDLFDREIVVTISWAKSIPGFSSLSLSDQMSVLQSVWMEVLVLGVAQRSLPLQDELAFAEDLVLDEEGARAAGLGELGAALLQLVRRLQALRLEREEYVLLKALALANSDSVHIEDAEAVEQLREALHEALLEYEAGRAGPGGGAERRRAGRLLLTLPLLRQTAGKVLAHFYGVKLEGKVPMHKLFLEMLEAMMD
# How it was run: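 Signal gain relative to DMSO for an ERRa-Gal4 chimeric receptor, read as reporter mRNA by RT-PCR/capillary electrophoresis. Human HepG2 liver cells, transient multiplex reporter transfection, 24 h chemical exposure.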
# [15] = ATG_M_19_TRANS: Attagene TRANS-FACTORIAL HepG2 Assay for M19 Transcription Factor (Internal Marker) (AID 2282974); settings: HepG2 Attagene TRANS-FACTORIAL M19 internal marker reporter
# How it was run: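 Background-control readout: after 24 h chemical exposure of transfected HepG2 carrying GAL4-driven reporter units, RNA was reverse-transcribed, amplified, fluorescently labeled and sized by capillary electrophoresis; gain-of-signal fit against DMSO.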
# [16] = target: Estrogen-related receptor gamma (Homo sapiens) (UniProt P62508); test: ATG_ERRg_TRANS: Attagene TRANS-FACTORIAL HepG2 Assay for human Estrogen-Related Receptor gamma (ERRg) (AID 2282977); settings: HepG2 Attagene TRANS reporter, ERRg transactivation;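 note: hits increase reporter signal over DMSO so potencies reflect activators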
# Chain of Estrogen-related receptor gamma (Homo sapiens) (P62508 whole entry, looked up, the tested form may be a part): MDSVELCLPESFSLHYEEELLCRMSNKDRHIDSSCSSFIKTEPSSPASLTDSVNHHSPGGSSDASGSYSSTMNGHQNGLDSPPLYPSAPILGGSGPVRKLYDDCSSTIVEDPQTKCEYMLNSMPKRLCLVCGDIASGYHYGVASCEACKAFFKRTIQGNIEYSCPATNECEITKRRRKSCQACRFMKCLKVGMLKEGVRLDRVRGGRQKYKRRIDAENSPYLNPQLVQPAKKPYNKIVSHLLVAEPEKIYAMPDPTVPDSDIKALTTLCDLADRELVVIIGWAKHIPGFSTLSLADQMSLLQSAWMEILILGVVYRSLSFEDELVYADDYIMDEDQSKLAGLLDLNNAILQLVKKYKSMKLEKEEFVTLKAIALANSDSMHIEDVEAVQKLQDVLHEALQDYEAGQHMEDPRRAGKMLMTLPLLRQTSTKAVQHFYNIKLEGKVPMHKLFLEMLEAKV
# How it was run: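 Exogenous NR-Gal4 chimera activity measured as reporter transcript induction after 24 h in transiently transfected HepG2 cells. RNA reverse-transcribed, PCR-amplified, 6-FAM-labelled and resolved by capillary electrophoresis; increase over DMSO baseline.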
# [17] = ATG_M_32_TRANS: Attagene TRANS-FACTORIAL HepG2 Assay for M32 Transcription Factor (Internal Marker) (AID 2282984); settings: HepG2 Attagene TRANS M32 internal marker reporter
# How it was run: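 Internal background reporter in transfected HepG2: after 24 h chemical exposure, RNA reverse-transcribed, reporter cDNA amplified, fluorescently labelled and HpaI-cut, then sized by capillary electrophoresis. Gain of signal fitted against DMSO control.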
# [18] = target: Transcriptional activator Myb (Homo sapiens) (UniProt P10242); test: ATG_Myb_CIS: Attagene CIS-FACTORIAL HepG2 Assay for human Myeloblastosis (Myb) Proto-Oncogene Transcription Factor (AID 2282986; active = hit-call score of the fitted dose curve at least 0.9, where 1 is the maximum; inactive = score below 0.9); settings: HepG2 Attagene CIS-FACTORIAL Myb reporter transcription; actives raise or lower the signal
# Chain of Transcriptional activator Myb (Homo sapiens) (P10242 whole entry, looked up): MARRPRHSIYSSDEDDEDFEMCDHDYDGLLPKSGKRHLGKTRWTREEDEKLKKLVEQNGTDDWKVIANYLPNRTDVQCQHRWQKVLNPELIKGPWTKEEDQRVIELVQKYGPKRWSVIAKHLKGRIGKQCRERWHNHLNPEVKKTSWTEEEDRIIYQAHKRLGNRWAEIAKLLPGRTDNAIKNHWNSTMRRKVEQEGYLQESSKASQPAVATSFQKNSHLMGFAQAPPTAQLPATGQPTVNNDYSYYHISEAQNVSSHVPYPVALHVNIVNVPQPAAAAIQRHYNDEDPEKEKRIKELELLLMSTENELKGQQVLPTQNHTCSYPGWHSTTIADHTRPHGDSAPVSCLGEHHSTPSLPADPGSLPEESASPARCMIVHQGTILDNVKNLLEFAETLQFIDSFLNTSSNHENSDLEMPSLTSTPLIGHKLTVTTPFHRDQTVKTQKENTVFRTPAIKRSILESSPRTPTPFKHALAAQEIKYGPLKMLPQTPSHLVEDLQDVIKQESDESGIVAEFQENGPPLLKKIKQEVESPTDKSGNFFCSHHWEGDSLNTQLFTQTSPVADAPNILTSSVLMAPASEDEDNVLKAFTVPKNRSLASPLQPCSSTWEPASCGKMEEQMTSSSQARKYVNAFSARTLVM
# How it was run: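 Reporter mRNA is quantified by RT-PCR and capillary electrophoresis 24 h after dosing HepG2 cells transfected with cis-regulated reporter units, which track endogenous transcription factor activity. Gain and loss of signal are fitted versus DMSO baseline.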
# [19] = ATG_GAL4_TRANS: Attagene TRANS-FACTORIAL HepG2 Assay for GAL4 (Internal Marker) (AID 2282976); settings: HepG2 Attagene TRANS GAL4 internal marker reporter
# How it was run: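 Liver HepG2 line bearing multiplexed GAL4-UAS reporter constructs; 24 h chemical treatment. Transcripts were quantified as fluorescent fragments on capillary electrophoresis after RT-PCR and HpaI cut, with activity fitted upward from DMSO.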
structure (smiles),measurement,setting,value
C=CC(=O)O[C@H]1C[C@@H]2CC[C@@]1(C)C2(C)C,outcome,[1],inactive
same,outcome,[2],inactive
same,outcome,[3],inactive
same,outcome,[4],inactive
same,AC50,[5],162 µM (active)
same,AC50,[6],100 µM (active)
same,outcome,[7],inactive
same,outcome,[8],inactive
same,outcome,[9],inactive
same,outcome,[10],inactive
same,outcome,[11],inactive
same,outcome,[12],inactive
same,outcome,[13],inactive
C=CC(=O)OCCCCCCOC(=O)C=C,outcome,[1],inactive
same,outcome,[2],inactive
same,outcome,[3],inactive
same,AC50,[4],25.6 µM (active)
same,outcome,[5],inactive
same,outcome,[6],inactive
same,outcome,[14],inactive
same,AC50,[7],26.6 µM (active)
same,outcome,[15],inactive
same,outcome,[16],inactive
same,outcome,[9],inactive
same,outcome,[10],inactive
same,outcome,[11],inactive
same,outcome,[17],inactive
same,outcome,[13],inactive
same,outcome,[18],inactive
CC1C(C)(C)C2=C(C(=O)CCC2)C1(C)C (stereo not drawn),outcome,[1],inactive
same,outcome,[2],inactive
same,outcome,[3],inactive
same,outcome,[4],inactive
same,AC50,[6],11.5 µM (active)
same,outcome,[14],inactive
same,outcome,[7],inactive
same,outcome,[15],inactive
same,outcome,[16],inactive
same,outcome,[8],inactive
same,outcome,[9],inactive
same,outcome,[10],inactive
same,outcome,[17],inactive
same,outcome,[13],inactive
same,outcome,[18],inactive
CC1=CC(C)C(C=O)CC1 (stereo not drawn),outcome,[1],inactive
same,outcome,[2],inactive
same,outcome,[3],inactive
same,outcome,[4],inactive
same,outcome,[5],inactive
same,outcome,[6],inactive
same,outcome,[14],inactive
same,outcome,[7],inactive
same,outcome,[16],inactive
same,outcome,[8],inactive
same,outcome,[9],inactive
same,outcome,[10],inactive
same,outcome,[11],inactive
same,outcome,[12],inactive
same,outcome,[13],inactive
same,outcome,[18],inactive
Clc1cc(Cl)c(Cl)c(Cl)c1Cl,outcome,[1],inactive
same,outcome,[2],inactive
same,AC50,[3],100 µM (active)
same,AC50,[4],56.2 µM (active)
same,outcome,[5],inactive
same,AC50,[6],27 µM (active)
same,outcome,[7],inactive
same,outcome,[19],inactive
same,outcome,[10],inactive
same,outcome,[11],inactive
same,outcome,[12],inactive
same,outcome,[17],inactive
same,outcome,[13],inactive
same,outcome,[18],inactive
CC1CCC(=O)C1=O (stereo not drawn),outcome,[1],inactive
same,outcome,[2],inactive
same,outcome,[3],inactive
same,outcome,[4],inactive
same,outcome,[5],inactive
same,outcome,[6],inactive
same,outcome,[7],inactive
same,outcome,[15],inactive
same,outcome,[19],inactive
same,outcome,[8],inactive
same,outcome,[13],inactive
same,outcome,[18],inactive
C=C[Si](OCCOC)(OCCOC)OCCOC,outcome,[1],inactive
same,outcome,[2],inactive
same,outcome,[3],inactive
same,AC50,[4],5.92 µM (active)
same,outcome,[5],inactive
same,outcome,[6],inactive
same,outcome,[7],inactive
same,outcome,[15],inactive
same,outcome,[19],inactive
same,outcome,[9],inactive
same,outcome,[10],inactive
same,outcome,[11],inactive
same,outcome,[13],inactive
same,outcome,[18],inactive
O=C(OCCc1ccccc1)c1ccccc1,outcome,[1],inactive
same,outcome,[2],inactive
same,outcome,[3],inactive
same,outcome,[4],inactive
same,outcome,[5],inactive
same,outcome,[6],inactive
same,outcome,[7],inactive
same,outcome,[8],inactive
same,outcome,[9],inactive
same,outcome,[12],inactive
same,outcome,[17],inactive
same,outcome,[13],inactive
same,outcome,[18],inactive
Fc1ccc(Br)cc1,outcome,[1],inactive
same,outcome,[2],inactive
same,outcome,[3],inactive
same,outcome,[4],inactive
same,AC50,[6],79.7 µM (active)
same,outcome,[14],inactive
same,outcome,[7],inactive
same,outcome,[15],inactive
same,outcome,[16],inactive
same,outcome,[8],inactive
same,outcome,[9],inactive
same,outcome,[10],inactive
same,outcome,[17],inactive
same,outcome,[13],inactive
same,outcome,[18],inactive
